From PubChem BioAssay (NCATS) come the findings set out here.

Assay [1] concerns the target Rap guanine nucleotide exchange factor 3 (Homo sapiens) (UniProt O95398). Kind of assay: Confirmatory qHTS for antagonist of cAMP-regulated guanine nucleotide exchange factor 3 (EPAC1) (AID 1645880). Further: nearly all actives have a fitted effect of over 55% in size. Further: potency means the concentration at half of the fitted maximal effect.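 On activity, negative = inhibition: plate controls were DMSO only for no effect and full effect of the ATA control for full effect.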 The settings on record: EPAC1 Rap1B-BODIPY-GDP exchange, fluorescence; activity, negative = inhibition: at 115 µM (top of the series). The method, boiled down: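 Released BODIPY-GDP fluoresces less than Rap1-bound BODIPY-GDP; the signal is followed at 480/540 nm at 5-min intervals over 30 min, after 5 min at room temperature. Reactions contain 100 nM EPAC1, 250 nM RAP1B-BODIPY-GDP and 50 uM GDP; results are normalized to ATA and DMSO.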
A general note: qHTS replaces the single test concentration by a dilution series.

Assay [2] shares this target. Kind of assay: Confirmatory qHTS for agonist of cAMP-regulated guanine nucleotide exchange factor 3 (EPAC1) (AID 1645881).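 Further: EPAC1 catalysed release of BODIPY-GDP from Rap1B seen as fluorescence loss; 100% = effect of cAMP agonist control; nearly all actives have a fitted effect of over 75% in size.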
Assay [3] has as its target Rap guanine nucleotide exchange factor 4 (Homo sapiens) (UniProt Q8WZA2). Kind of assay: Confirmatory qHTS for agonist of cAMP-regulated guanine nucleotide exchange factor 4 (EPAC2) (AID 1645884).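 Further: nucleotide exchange releases bodipy-GDP from Rap1 and this lowers its fluorescence; on the % scale 0 is the no-effect control and ±100 the full control effect; nearly all actives have a fitted effect of over 65% in size.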
Assay [4] has as its target Rap guanine nucleotide exchange factor 3 (Homo sapiens) (UniProt O95398). The assay is described as follows: Counterscreen qHTS for antagonist of cAMP-regulated guanine nucleotide exchange factor 3 (EPAC1) (AID 1645888). Further: % of control where 0% means no effect. The method in brief: (§1)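 Rap1B-BODIPY-GDP 250 nM + GDP 50 uM; cpds 7-pt, final 9.74 nM–152 uM (activator mode) or from 7.32 nM upwards (inhibitor mode); RT; FI 480/540 nm at 5 and 30 min, then ± cAMP, reread.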
A general note: Counterscreens check selectivity or assay interference.

The target is the same in assay [5]. The assay is described as follows: Counterscreen qHTS for agonist of cAMP-regulated guanine nucleotide exchange factor 3 (EPAC1) (AID 1645889). Further: nearly all actives have a fitted effect of over 40% in size. Further: potency means the concentration at half of the fitted maximal effect. On activation: % of control where 0% means no effect. The method, boiled down: as §1
Assay [6] is described as follows: AP1 Signaling Pathway (AID 357; active means well fitted curve in either direction with a large enough effect, not every such curve was filed as active; further: on the % scale 0 is the no-effect control and ±100 the full control effect). The settings on record: ME-180 (cervical carcinoma) AP-1-bla reporter, EGF-induced, beta-lactamase ratio, 5 h; at 7.69 µM (top of the series) unless noted. The method in brief: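 AP-1-bla ME-180 cells with beta-lactamase reporter under AP-1 response element, stimulated with EC50 EGF; compounds titrated, 5 hours at 37 degrees Celsius. CCF4 read at 460/530 nm ratio; positive and negative modulators judged by AC50.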

A short description of assay [7]: NFAT Signaling Pathway (AID 444; active means well fitted curve in either direction with a large enough effect, not every such curve was filed as active;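 further: carbachol stimulus at about its EC50 of 1 µM final; on the % scale 0 is the no-effect control and ±100 the full control effect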). The conditions noted are these: Jurkat NFAT-bla M1, carbachol, beta-lactamase ratio, 5 h; at 7.69 µM (top of the series) unless noted. The method in brief:
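Read-out: CCF4 FRET ratio (460 nm/530 nm) after 1 h RT dye loading, used for %activity and AC50 from titration series. Cells: Jurkat NFAT-β-lactamase/M1 line, treated with compound plus 1 uM carbachol for 5 h, 37 °C.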

Assay [8] is described as follows: Stat Signaling Pathway (AID 446; active means well fitted curve in either direction with a large enough effect, not every such curve was filed as active;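 further: ME-180 cervical cancer cells given 40 pM IL-6 alongside compound; SIE-controlled beta-lactamase reporter measured as 460/530 nm FRET emission ratio; on the % scale 0 is the no-effect control and ±100 the full control effect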). The method in brief:
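Emission at 460 and 530 nm (excitation 405 nm) reports SIE-controlled beta-lactamase in ME-180 cells. Cells received compound with 40 pM IL-6 for 5 hrs at 37 C; data scaled between 300 pM IL-6 and 125 nM JAK-inhibitor controls.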

Assay [9] addresses Glucocorticoid receptor (Homo sapiens) (UniProt P04150). Kind of assay: GR-GFP Redistribution (AID 450;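 active means compounds whose dose series gives a full or clear partial fitted curve of increased nuclear translocation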; further: potency means the concentration at half of the fitted maximal effect). The conditions noted are these: U2OS GR-GFP nuclear translocation, laser cytometry, 2 h.

Molecules are shown by their SMILES. Unmarked numbers belong to inactive results. Inconclusive results are not listed. Activity calls are given as the source filed them. Unless noted, the call rests on the fitted dose curve; in most records, active means well fitted curve in the direction sought with a large enough effect; inconclusive means small, poorly fitted or top-dose-only effect, or another doubt; inactive means no such curve, though single readings can be large; an effect the other way counts as inactive or inconclusive. Some results are limits rather than exact numbers.

Sequence of Rap guanine nucleotide exchange factor 4 (Homo sapiens) (Q8WZA2 whole entry, looked up): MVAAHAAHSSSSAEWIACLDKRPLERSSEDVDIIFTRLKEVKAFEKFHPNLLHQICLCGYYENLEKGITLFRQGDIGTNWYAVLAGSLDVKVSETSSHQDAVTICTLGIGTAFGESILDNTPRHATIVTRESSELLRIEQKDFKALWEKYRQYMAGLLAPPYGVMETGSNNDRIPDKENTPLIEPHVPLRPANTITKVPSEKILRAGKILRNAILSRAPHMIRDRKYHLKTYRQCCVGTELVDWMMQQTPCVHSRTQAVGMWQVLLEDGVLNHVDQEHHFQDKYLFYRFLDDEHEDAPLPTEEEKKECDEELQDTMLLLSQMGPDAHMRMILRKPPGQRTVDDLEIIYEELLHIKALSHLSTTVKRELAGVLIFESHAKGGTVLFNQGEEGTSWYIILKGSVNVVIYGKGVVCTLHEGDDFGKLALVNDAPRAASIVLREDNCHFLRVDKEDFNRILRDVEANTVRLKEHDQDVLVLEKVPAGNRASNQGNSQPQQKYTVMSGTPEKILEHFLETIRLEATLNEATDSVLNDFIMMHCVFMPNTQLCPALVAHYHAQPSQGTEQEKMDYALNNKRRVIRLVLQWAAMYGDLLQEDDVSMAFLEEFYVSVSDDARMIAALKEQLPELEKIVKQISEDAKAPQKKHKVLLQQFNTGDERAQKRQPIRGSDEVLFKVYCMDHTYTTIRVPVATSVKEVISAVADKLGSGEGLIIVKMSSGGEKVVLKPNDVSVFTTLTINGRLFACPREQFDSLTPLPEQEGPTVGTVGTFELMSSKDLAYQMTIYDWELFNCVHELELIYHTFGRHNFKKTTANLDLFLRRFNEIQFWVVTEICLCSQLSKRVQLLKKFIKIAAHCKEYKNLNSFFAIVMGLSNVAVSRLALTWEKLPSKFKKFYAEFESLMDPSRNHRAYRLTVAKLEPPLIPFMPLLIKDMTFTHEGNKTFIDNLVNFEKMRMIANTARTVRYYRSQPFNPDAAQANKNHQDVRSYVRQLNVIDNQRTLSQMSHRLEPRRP
Sequence of Rap guanine nucleotide exchange factor 3 (Homo sapiens) (O95398 whole entry, looked up): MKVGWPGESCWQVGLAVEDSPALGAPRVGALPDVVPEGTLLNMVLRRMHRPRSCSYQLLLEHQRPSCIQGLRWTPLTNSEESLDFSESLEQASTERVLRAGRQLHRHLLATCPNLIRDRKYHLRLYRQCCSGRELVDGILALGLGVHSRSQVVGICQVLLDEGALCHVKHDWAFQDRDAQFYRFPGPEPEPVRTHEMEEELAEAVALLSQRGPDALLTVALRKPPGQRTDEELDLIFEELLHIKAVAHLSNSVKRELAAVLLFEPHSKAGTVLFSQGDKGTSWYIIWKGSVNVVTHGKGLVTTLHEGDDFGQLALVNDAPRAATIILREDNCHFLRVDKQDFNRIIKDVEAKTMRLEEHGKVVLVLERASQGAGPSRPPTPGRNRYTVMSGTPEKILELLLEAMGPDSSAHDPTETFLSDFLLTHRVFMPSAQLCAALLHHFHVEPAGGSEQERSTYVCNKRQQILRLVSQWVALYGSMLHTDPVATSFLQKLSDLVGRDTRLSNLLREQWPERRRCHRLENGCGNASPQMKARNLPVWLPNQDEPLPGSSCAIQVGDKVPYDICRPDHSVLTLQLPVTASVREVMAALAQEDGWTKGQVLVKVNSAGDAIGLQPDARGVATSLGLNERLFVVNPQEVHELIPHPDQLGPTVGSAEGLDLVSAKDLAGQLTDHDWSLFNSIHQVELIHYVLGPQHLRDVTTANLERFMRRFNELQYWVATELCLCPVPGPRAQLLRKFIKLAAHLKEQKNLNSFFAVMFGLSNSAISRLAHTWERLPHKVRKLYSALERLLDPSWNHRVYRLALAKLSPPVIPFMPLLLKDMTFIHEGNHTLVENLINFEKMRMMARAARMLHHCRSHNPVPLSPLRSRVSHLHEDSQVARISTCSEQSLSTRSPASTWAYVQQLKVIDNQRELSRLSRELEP
Sequence of Glucocorticoid receptor (Homo sapiens) (P04150 whole entry, looked up): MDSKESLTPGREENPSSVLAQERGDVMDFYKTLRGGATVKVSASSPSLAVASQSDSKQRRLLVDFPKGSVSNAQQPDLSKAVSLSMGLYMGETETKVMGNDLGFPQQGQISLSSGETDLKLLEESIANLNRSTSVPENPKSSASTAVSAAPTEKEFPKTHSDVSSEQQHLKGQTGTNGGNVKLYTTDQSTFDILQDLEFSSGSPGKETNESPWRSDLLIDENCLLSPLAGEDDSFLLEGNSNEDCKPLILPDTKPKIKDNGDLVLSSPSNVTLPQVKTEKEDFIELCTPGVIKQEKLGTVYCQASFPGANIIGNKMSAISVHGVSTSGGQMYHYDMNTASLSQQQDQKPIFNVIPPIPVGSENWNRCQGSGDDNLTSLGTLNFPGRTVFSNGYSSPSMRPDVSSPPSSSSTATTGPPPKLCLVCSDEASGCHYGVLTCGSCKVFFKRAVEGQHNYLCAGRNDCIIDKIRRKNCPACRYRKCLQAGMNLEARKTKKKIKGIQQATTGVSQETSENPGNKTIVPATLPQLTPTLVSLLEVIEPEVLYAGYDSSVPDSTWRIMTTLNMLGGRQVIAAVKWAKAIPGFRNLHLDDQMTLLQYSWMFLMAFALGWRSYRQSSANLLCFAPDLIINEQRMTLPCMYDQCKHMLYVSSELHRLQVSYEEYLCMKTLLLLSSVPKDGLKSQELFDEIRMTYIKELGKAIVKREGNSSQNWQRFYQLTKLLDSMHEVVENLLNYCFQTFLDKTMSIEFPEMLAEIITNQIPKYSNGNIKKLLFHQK

With `O=C(c1ccc(CN2CCc3ccccc3C2)cc1)N1CCCCC1`, the Potency result in assay [1], in assay [2], in assay [3], in assay [4] and in [5] was “inactive” each time.
Regarding `CCN(CC(=O)Nc1c(F)cccc1F)C(=O)/C=C/c1ccc2ccccc2n1`, the Potency in assay [1] is 8.49 µM (active). Moreover, the Potency result in [2], in assay [3], in [4] and in [5] was “inactive” throughout.
Turning to `CCCNC(=O)Cn1c(=O)/c(=C/c2ccc(-c3ccc([N+](=O)[O-])cc3)o2)s/c1=C\C(=O)C(C)(C)C`, the results for the Potency in assay [1] and in assay [5] were 37.9 µM (active) and 5.01 µM (active), respectively. For the same compound, the Potency result in assay [2], in [3] and in assay [4] was “inactive” each time.
Regarding `CCOC(=O)C1=C(N)c2ccccc2CC1C1CCCC1` (centres undefined), the Potency result in assay [1], in assay [2], in [3], in assay [4] and in [5] was “inactive” throughout.
Regarding `COc1ccccc1C(=O)Nc1ccccc1C(=O)N1C(C)CCCC1C` (centres undefined), the Potency entry in assay [1], in assay [2], in [3], in assay [4] and in assay [5] was “inactive” each time.
`CNc1ccc(-c2nc(-c3ccco3)no2)cc1[N+](=O)[O-]`: the Potency entry in assay [1], in assay [2], in assay [3], in [4] and in assay [5] was “inactive” throughout.
As for `COc1ccc(/C=C2/SC(=S)N(NS(=O)(=O)c3ccc(C)cc3)C2=O)cc1`, the Potency in assay [1] was 47.8 µM (active). The Potency result in [2], in [3], in [4] and in assay [5] was “inactive” in each case.
Turning to `CCC(NC(=O)Nc1ncccc1C)(C(F)(F)F)C(F)(F)F`, the activity change, negative = inhibition in [6] was 11.9% [at 17.2 µM]; in assay [7] it was -12% [at 17.2 µM]. Also, in [8], the compound was classed as inactive. In addition, in assay [9], the Potency was greater than 20.6 µM. In addition, the Potency entry in assay [1], in assay [2], in assay [3], in assay [4] and in assay [5] was “inactive” throughout.
Regarding `COc1cc2c(cc1OC)C(COc1ccc(F)cc1)N(C(C)=O)CC2` (centres undefined), the Potency result in [1], in [2], in [3], in [4] and in [5] was “inactive” each time.
On to `Cc1cc(C)c(S(=O)(=O)c2ccc(F)cc2)c(C)c1`, for which the Potency entry in assay [1] and in assay [2] was “inactive” in each case. For the same compound, the activation in assay [3] was 0% [at 17.1 µM, percent relative to cAMP agonist control]; in assay [5], -0.628% [at 30.8 µM]. For the same compound, the activity change, negative = inhibition in assay [4] is -27.6% [at 30.8 µM].
For `Nc1nnc(CC(=O)N/N=C/c2cc([N+](=O)[O-])cc(Br)c2O)s1`, in assay [1], the Potency was 10.7 µM (active). The Potency result in [2], in assay [3], in [4] and in assay [5] was “inactive” in each case.
Take `CC(=O)c1c(-c2ccccc2)c2cc(Cl)ccc2n(C)c1=O`: the Potency entry in assay [1] and in assay [2] was “inactive” each time. Further, the activation in [3] was -9.72% [at 17.1 µM, percent relative to cAMP agonist control]; in assay [5], 9.36% [at 30.8 µM]. Moreover, the activity change, negative = inhibition in assay [4] was -1.67% [at 30.8 µM].
As to `Cc1ccccc1-c1cc2nc(NCCN3CCNC3=O)n(C)c(=O)c2s1`, the Potency entry in assay [1], in [2], in assay [3], in assay [4] and in assay [5] was “inactive” in each case.
For `O=[N+]([O-])c1ccc2nc(NS(=O)(=O)c3ccc(F)cc3)sc2c1`, in assay [1], the Potency is 42.6 µM (active). In addition, the Potency result in [2], in [3], in assay [4] and in [5] was “inactive” throughout.
With `OC[C@@H]1[C@@H](c2ccc(F)cc2)C(c2cccc(Cl)c2)=NN1c1ccccc1`, the Potency entry in assay [1], in assay [2], in [3] and in [4] was “inactive” in each case. The Potency in [5] was 12.6 µM (active).
For `COc1ccc(S(=O)(=O)Nc2cccc(C)c2C)c2cccnc12`, the Potency entry in assay [1], in assay [2], in assay [3], in [4] and in [5] was “inactive” each time.
Regarding `CCOc1ccc(Br)cc1S(=O)(=O)Nc1ccc(S(=O)(=O)Nc2cc(C)on2)cc1`, the Potency in assay [1] is 19 µM (active). Besides, the Potency entry in assay [2], in assay [3], in [4] and in [5] was “inactive” each time.
As for `CCCS(=O)(=O)NC(=O)C1(C)CCN(C(=O)c2cccc(OC(F)(F)F)c2)C1` (centres undefined), the Potency entry in assay [1], in [2], in assay [3], in assay [4] and in assay [5] was “inactive” in each case.
As to `O=[N+]([O-])c1cc(/C=N/O)ccc1Oc1ccccc1Cl`, the Potency result in assay [1], in assay [2], in [3], in assay [4] and in [5] was “inactive” throughout.
